# Hits are enriched below; roughly 2.2% of the tested compounds scored in any of these assays.
# LGR2 inh: inhibitors of bursicon-induced LGR2 CRE-luciferase signal, primary screen, cell-based, HEK293, CRE-luciferase reporter, bursicon stimulation | bursicon-stimulated, 4 h | inhibition, % at 9.99 µM | actives 0.35% (n = 380,000) | AID 720647, 2013;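 active = drop in luminescence signal, shown as inhibition above about 50% in the replicate tests, limit read from the data, passing the limit was not always enough; inconclusive = probably only some replicates passing the limit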;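 also: agonist challenge used bursicon conditioned medium at about half maximal strength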
# Shn3 inh set2: reduction of Shn3 3'UTR firefly luciferase signal, primary screen, Schnurri-3 inhibitor project, cell-based, Clone20 osteoblasts, set 2; inhibition, % at 12.5 µM; actives 0.52% (n = 360,000); AID 588674, 2011; Clone20 osteoblast Shn3 3'UTR firefly luciferase, 24 h;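 active = mean inhibition of at least 75% with every replicate also reaching 75%; inconclusive = mean inhibition at least 75% but some replicate below; inactive = mean inhibition below 75%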;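 also: 0% = median of neutral control wells and 100% = pilot-screen positive control compound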
# MITF TRPM1 inh: inhibitors of MITF-dependent TRPM1 promoter reporter, primary screen, cell-based, SK-MEL-5, single point, luciferase | SK-MEL-5 TRPM1 promoter luciferase, 24 h | inhibition, % at 12.5 µM | actives 0.83% (n = 330,000) | AID 488899, 2010;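 active = mean inhibition across replicates of 60% or more, whatever share of single replicates reaches that level; inconclusive = some that reach 60%, reason not given; inactive = mean inhibition across replicates below 60%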
# EWS-Fli block: EWS/Fli-driven NR0B1 reporter inhibitors, primary screen, A673 cells, NR0B1 luciferase, luminescence, MLPCN library | viability-normalised | inhibition, % at 12.6 µM | actives 0.67% (n = 350,000) | AID 651661, 2012;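 active = mean inhibition of at least 50% after viability correction, with every replicate also passing that limit; inconclusive = mean reaches 50% but only one of two replicates passes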;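 also: firefly luciferase signal divided by Alamar Blue viability fluorescence both relative to DMSO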
# PAX8 reporter: inhibitors of PAX8-driven TPO luciferase reporter, primary screen, RMG-I cells, single concentration; SteadyGlo, 24 h; inhibition, % at 12.6 µM; actives 1.2% (n = 360,000);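 active = mean replicate inhibition at least 60% with every replicate also reaching 60%; inconclusive = only one of the two criteria is met; inactive = mean below 60% and not all replicates reaching 60%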;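 also: luciferase light reporting Pax8 driven TPO promoter activity; plate controls were median of neutral control wells for no effect and mitoxantrone controls for full effect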
# EBV LMP1 NFkB: EBV LMP1-driven NF-kappaB luciferase reporter inhibitors, primary screen, cell-based, luminescence, single point; LMP1-induced NF-kappaB luciferase reporter cells; inhibition, % at 12.5 µM; actives 0.69% (n = 350,000); AID 504558, 2011; in the data active = inhibition above about 41%; inconclusive = no clear call, values can overlap the other calls;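 also: 0% = neutral control wells and 100% = reference inhibitor control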
# Numbers without * were called inactive; ? = inconclusive; . = no result shown.
SMILES,LGR2 inh,Shn3 inh set2,MITF TRPM1 inh,EWS-Fli block,PAX8 reporter,EBV LMP1 NFkB
CCN1C[C@]2(COC)CC[C@H](OC)[C@@]34C1[C@]1(OCO[C@@]15C[C@H](OC)[C@H]1C[C@@H]3[C@@H]5[C@H]1OC)[C@@H](O)[C@H]24,.,89*,8,-5,-18,56*
COC(=O)C1=C(C(=O)OC)C2OC1c1cc3ccccc3cc12,?,95*,112*,2,109*,36
COc1cccc2c1cc([N+](=O)[O-])c1c(C(=O)O)cc3c(c12)OCO3,67*,11,0,33,.,-13
Cc1ccccc1-n1c(/C=C/c2ccccn2)nc2ccccc2c1=O,-20,10,10,-28,47,-5
COc1ccc(O)c2c(=O)c3c(OC)cc4c(c3oc12)C1C=COC1O4 (configuration not stated),7,12,25,37,.,64*
CC(C)C(NC(=O)C(C(C)C)N(C)C)C(=O)N(C)C(C(=O)N1CCCC1C(=O)N1CCCC1C(=O)NCc1ccccc1)C(C)C (configuration not stated),-16,-15,65*,56*,76*,5
O=C(Cc1ccccc1)N1CCCCN2[C@H](CO)[C@@H](c3ccc(-c4ccccc4)cc3)[C@H]2C1,9,.,.,.,-7,.
COc1ccc(-c2ccc([C@@H]3[C@H]4CN(C(=O)Cc5ccncc5)CCCCN4[C@H]3CO)cc2)cc1,4,.,.,3,-20,.
CCC(c1nnnn1-c1ccc2c(c1)OCCO2)N1CCC(n2c(=O)[nH]c3ccccc32)CC1 (configuration not stated),-19,19,.,13,85*,.
COC(=O)[C@H]1[C@H](CO)[C@H]2Cn3c(ccc(-c4cncnc4)c3=O)[C@@H]1N2S(=O)(=O)c1ccccc1C,-14,.,.,5,-3,.
CCN(CC)C(=O)COc1cc(C)cc2oc(=O)c3c(c12)CCCC3,-4,-2,0,15,82*,3
CC(C)c1ccc(N2C(=O)NC(=O)/C(=C/C=C/c3ccco3)C2=O)cc1,28,30,99*,.,-23,-28
COc1ccc(-n2nnnc2C(C2CC2)N2CCC(n3c(=O)[nH]c4ccccc43)CC2)cc1 (configuration not stated),10,-30,.,2,20,.
Cn1nc(-c2ccc(OCC(=O)N3CCN(Cc4ccccc4)CC3)cc2)c2ccccc2c1=O,.,89*,10,.,.,21
CCOc1ccc(N2C(=O)/C(=C/c3ccco3)C(=O)NC2=S)cc1,.,-8,7,.,.,-3
N#Cc1cccc(-c2ccc([C@@H]3[C@H](CO)N4CCCCN(C(=O)Cc5ccccc5)C[C@@H]34)cc2)c1,9,.,.,0,19,.
CN1CCN(C(=O)COc2ccc(-c3nc4ccccc4s3)cc2)CC1,.,20,15,.,.,59*
O=C(Cc1ccccn1)N1CCCCN2[C@H](CO)[C@@H](c3ccc(Br)cc3)[C@@H]2C1,2,.,.,-8,-26,.
CC1(CCO)CC(C)(CCc2ccccc2)OO1 (configuration not stated),.,.,.,67*,41,.
O=C1NC2C(O)C(O)C(O)C(O)C2c2cc3c(c(O)c21)OCO3 (configuration not stated),103*,87*,72*,56*,105*,92*
COC(=O)[C@H]1[C@H](CO)[C@H]2Cn3c(ccc(-c4cccc(OC)c4)c3=O)[C@@H]1N2CC1CC1,4,.,.,1,.,.
C/C=C(\C)C(=O)N[C@@H](c1ccccc1)[C@@H](O)C(=O)O[C@H]1C[C@@]2(O)[C@@H](OC(=O)c3ccccc3)C3[C@](C)(C(=O)[C@H](OC(C)=O)C(=C1C)C2(C)C)[C@H](O)C[C@H]1OC[C@@]31OC(C)=O (some centres not stated),.,10,.,58*,.,12
COc1cccc2c1C(=O)c1c(O)c3c(c(O)c1C2=O)CC(O)(C(C)=NO)CC3OC1CC(N)C(O)C(C)O1 (configuration not stated),63*,36,70*,38,-16,42*
COc1ccc(-n2nnnc2C(c2ccccc2)N2CCC(n3c(=O)[nH]c4ccccc43)CC2)cc1 (configuration not stated),18,2,.,-3,78*,.
COc1ccc(-n2nnnc2C(c2cccs2)N2CCC(n3c(=O)[nH]c4ccccc43)CC2)cc1 (configuration not stated),15,30,.,23,71*,.
SMILES,LGR2 inh,Shn3 inh set2,MITF TRPM1 inh,EWS-Fli block,PAX8 reporter,EBV LMP1 NFkB
Cc1ccc(N2C(=O)NC(=O)/C(=C/C=C/c3ccco3)C2=O)cc1,8,78,73*,.,-4,-8
COC(=O)[C@@H]1[C@@H](CO)[C@@H]2Cn3c(ccc(/C=C/c4ccccc4)c3=O)[C@H]1N2C(=O)C1CCC1,-12,.,.,0,.,.
O=C(C1CC1)N1C[C@@H]2N[C@H](C1)C2c1ccc(-c2cncnc2)cc1 (some centres not stated),5,.,.,2,8,.
CSCCC(c1nnnn1-c1ccc2c(c1)OCCO2)N1CCC(n2c(=O)[nH]c3ccccc32)CC1 (configuration not stated),13,73,.,21,93*,.
COC(=O)[C@H]1[C@H](CO)[C@H]2Cn3c(ccc(-c4cccc(F)c4)c3=O)[C@@H]1N2Cc1cccnc1,-2,.,.,44,-33,.
COC(=O)[C@H]1[C@H](CO)[C@H]2Cn3c(ccc(C4=CCCCC4)c3=O)[C@@H]1N2Cc1ccccn1,8,.,.,5,.,.
O=C1NC2C(=CC(O)C(O)C2O)c2cc3c(c(O)c21)OCO3 (configuration not stated),106*,96*,88*,54*,.,95*
O=C(Cc1ccccc1)N1C[C@@H]2[C@H](c3ccccc31)[C@H](CO)N2Cc1ccccc1,0,.,.,11,17,.
COC(=O)[C@@H]1[C@@H](CO)[C@@H]2Cn3c(ccc(-c4cccc(F)c4)c3=O)[C@H]1N2Cc1cccnc1,5,.,.,-32,12,.
COC(=O)[C@H]1[C@H](CO)[C@H]2Cn3c(ccc(C4=CCCCC4)c3=O)[C@@H]1N2Cc1ccccc1OC,6,.,.,-7,3,.

# From PubChem
